The source of these data is ChEMBL document CHEMBL3433997, “St. Jude Leishmania screening dataset” (2016).

Several values for one entry are separate records, joined by “and”; a condition that tells them apart may be missing. Equal values may be shown once.

This assay deals with Glucose transporter (Leishmania mexicana) (UniProt O61059). Briefly: ST_JUDE_LEISH: Cytotoxicity at 2uM final concentration against transgenic Leishmania Mexicana promastigotes LmGT2 that are glucose transport deficient and complemented with the L. Mexicana glucose transporter 2. Activity is measured by DNA content using SYBR green in vitro. The assay is classed as functional.
Turning to `COc1ccc(C=CC(=O)N2CCC(CN3CCC(c4c[nH]c5ccccc45)CC3)CC2)cc1OC`, the inhibition (as a rule, the drop in the measured response relative to a control, in per cent) was -0.06%.

With `COc1cccc(C=CC(=O)NC2CCC(CN3CCC(c4c[nH]c5ccccc45)CC3)CC2)c1OC` (stereo not given), the inhibition is 14.2%. Take `COc1ccc(CN2CCN(CCOC(c3ccccc3)c3ccccc3)CC2)c(O)c1`: the inhibition stood at 0.74%. For the molecule `NCc1ccc(-c2ccccc2CN(C(=O)Nc2ccccc2)C2CCN(Cc3ccccc3)CC2)cc1`, the inhibition was -3.48%. The figure for `N#Cc1ccc(N(CC(=O)NCCc2ccc(F)cc2)CC2CC2)c2ccccc12` is 1.47%; for `COc1ccc(C(=O)C2CC2CN2CC=C(c3c[nH]c4cccc(Br)c34)CC2)cc1` (stereo not given) it is 2.11%; for `COC(=O)/C=C/c1ccc(CC(C)NCC(O)c2cccc(Cl)c2)cc1` (stereo not given) it is -0.96%. Turning to `S=C(NCC1CCCCC1)NC1CCC(CN2CCC(c3c[nH]c4ccccc34)CC2)CC1` (stereo not given), the inhibition was found to be 0.26%. Consider `CC(Cc1ccc(S(=O)(=O)N(C(C)C)C(C)C)cc1)NCC(O)c1cccc(C(F)(F)F)c1` (stereo not given), for which the inhibition amounted to 1.68%. The figure for `CC1(CCCCN2CC=C(c3c[nH]c4ccccc34)CC2)C(=O)Nc2ccccc21` (stereo not given) is 2.1%; for `CCC(C)(C)NC(C)C(O)c1ccc(C(F)(F)F)cc1` (stereo not given) it is -0.15%; for `O=C(/C=C/c1cccc(F)c1)NC1CCC(CN2CCC(c3c[nH]c4ccccc34)CC2)CC1` (stereo not given) it is -1.71% and 2.77%. With `Cc1ccc(CC(C)NCC(O)c2cccc([N+](=O)[O-])c2)cc1` (stereo not given), the inhibition is 1.06%.

Regarding `O=C(Cc1c(-c2ccccc2)[nH]c2ccccc12)NC1CCC(CN2CCC(c3c[nH]c4ccccc34)CC2)CC1` (stereo not given), the inhibition was determined as 2.03%. `CN(CC(=O)N1CCN(S(=O)(=O)c2cccc(Cl)c2)CC1CN1CCCC1)c1ccc(Cl)c(Cl)c1` (stereo not given): the inhibition was 2.07%.
